Test results taken from PubChem BioAssay (NCATS).
Records with an inconclusive call do not appear. Activity calls are given as the source filed them. The call rests on the fitted dose curve; in most records, active means well fitted cell-killing curve with a large enough effect; inconclusive means small, poorly fitted or top-dose-only effect, or effect the other way; inactive means no such curve, though single readings can be large or run the other way.

Assay: Quantitative High-Throughput drug screen in 47 multiple myeloma cell lines against the NCATS MIPE library collection: KMM1_JCRB cell viability assay (AID 1918960); further: nearly all actives have a fitted effect of over 30% in size
Conditions: KMM1 myeloma viability, CellTiter-Glo ATP luminescence, 48 h; series mostly up to 45.8 µM
How it was run: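 Luminescence from CellTiter-Glo, taken after 5 min at room temperature, reports cellular ATP as viability. Cells (500 per well) had been treated 48 h at 37 °C with MIPE 4.0 compounds, scaled between DMSO and medium-only controls.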
Potency means the concentration at half of the fitted maximal effect.

SMILES | Potency
N=c1c2c(-c3ccccc3)c(-c3ccccc3)n(Cc3ccccc3)c2ncn1C1CCC(O)CC1 (centres undefined) | 0.662 µM (active)
CN[C@@H]1Cc2cccc3[nH]c(=O)n(c23)C1 | inactive
CCCCCC[C@H]1C(=O)O[C@H](C)[C@H](NC(=O)c2cccc(NC=O)c2O)C(=O)O[C@@H](C)[C@@H]1OC(=O)CC(C)C | 0.418 µM (active)
CN1CCN(c2ccc([N+](=O)[O-])c3no[n+]([O-])c23)CC1 | 20.9 µM (active)
COC[C@H]1OC(=O)c2coc3c2[C@@]1(C)C1=C(C3=O)[C@@H]2CC[C@H](O)[C@@]2(C)C[C@@H]1OC(C)=O | 5.9 µM (active)
C[C@]12Cc3cn[nH]c3C[C@@H]1CC[C@@H]1[C@H]2CC[C@@]2(C)[C@H]1CC[C@]2(C)O | inactive
COc1ccc(C(=O)c2c(C)n(CCN3CCOCC3)c3cc(I)ccc23)cc1 | 18.7 µM (active)
O=C(N[C@@H](COc1ccc2[nH]c(=O)[nH]c2c1)c1ccccc1)c1cccn(Cc2ccc(F)c(F)c2)c1=O | 18.7 µM (active)
C[C@]12CC[C@@H]3[C@@H](CCC4=CC(=O)CC[C@@H]43)[C@@H]1CC[C@@H]2OC(=O)CCc1ccccc1 | inactive
Cc1c(N)nc([C@H](CC(N)=O)NC[C@@H](N)C(N)=O)nc1C(=O)N[C@H](C(=O)N[C@@H](C)[C@H](O)[C@@H](C)C(=O)N[C@@H](C(=O)NCCc1nc(-c2nc(C(=O)NCCC[S+](C)C)cs2)cs1)[C@@H](C)O)C(O[C@H]1O[C@H](CO)[C@H](O)[C@@H](O)[C@@H]1O[C@H]1O[C@H](CO)[C@@H](O)[C@H](OC(N)=O)[C@H]1O)c1cnc[nH]1 (some centres undefined) | 0.418 µM (active)
CC(C)(C)c1cc(C=C(C#N)C#N)cc(Br)c1O | 18.7 µM (active)

Assay: Quantitative High-Throughput drug screen in 47 multiple myeloma cell lines against the NCATS MIPE library collection: Karpas417_ECACC cell viability assay (AID 1918961)
Conditions: Karpas417 myeloma viability, CellTiter-Glo ATP luminescence, 48 h; viability (% of DMSO): at 45.8 µM (top of the series)
How it was run: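 Myeloma cells (500 per well) were exposed to MIPE 4.0 compounds by pin transfer and incubated 48 hours at 37C, 5% CO2. Viability was read as ATP by CellTiter-Glo luminescence, normalised to DMSO (100%) and media-only (0%) wells.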

SMILES | Potency
COC1=C[C@@H]2[C@@H]3Cc4ccc(OC)c(O)c4[C@]2(CCN3C)CC1=O | 10.5 µM (active)
CCNC(=O)CC1N=C(c2ccc(Cl)cc2)c2cc(OC)ccc2-n2c(C)nnc21 (centres undefined) | 4.18 µM (active)
CCCCCC[C@H]1C(=O)O[C@H](C)[C@H](NC(=O)c2cccc(NC=O)c2O)C(=O)O[C@@H](C)[C@@H]1OC(=O)CC(C)C | 0.332 µM (active)
CN1CCN(c2ccc([N+](=O)[O-])c3no[n+]([O-])c23)CC1 | 5.26 µM (active)
CC1=NN=C(c2ccc(N)cc2)c2cc3c(cc2C1)OCO3 | 20.9 µM (active)
O=[N+]([O-])c1ncc[nH]1 | inactive
C[C@H]1CCCC=CC2C[C@H](O)C[C@@H]2[C@H](O)C=CC(=O)O1 (some centres undefined) | inactive
C[C@](O)(COc1ccc(C#N)cc1)C(=O)Nc1ccc(C#N)c(C(F)(F)F)c1 | 23.5 µM (active)
